PubChem BioAssay (NCI)
About 83,000 compounds went through this panel and 20% of them were active in at least one assay; those are over-represented in the sample as a whole.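 Activity criterion: percent growth below 10, measured after cells in 96-well plates were exposed to a single compound concentration for 48 hours.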 Unmarked numbers belong to inactive results. Calls of active or inactive are those of the source.

System: SK-MEL-2 melanoma
Test: NCI-60 one-dose screen, 48 h (100 = growth as untreated, 0 = no growth, -100 = all killed)
Details: 10 µM unless noted

Row | Compound | growth
1 | COc1ccc2c(c1)OC13Oc4cc(OC)ccc4C=C1CCCCC3=C2 | 80.2%
2 | C/C(=N/Nc1nc2ccccc2n1C)c1ccccn1 | 39.8%
3 | Cc1nc2sc(C(=O)Nc3cccc4ccccc34)c(N)c2cc1C(C)O (stereo not given) | 36.5%
4 | N#Cc1c(-c2ccc(F)cc2)c(C#N)c2c(C#N)c(N)nn2c1N | 102%
5 | CCOc1ccc(C2N(c3cc(OC)c(OC)c(OC)c3)C(=O)C2(F)F)cc1 (stereo not given) | 91.8%
6 | CCOc1ccccc1C(=O)/C=C/c1cc2ccccc2[nH]c1=O | 4.96% (active)
7 | Cc1ccc(C2=N[C@H]3CCC[C@@H]3N(c3ccccc3)C(C(Cl)Cl)=N2)cc1 | 96.8%
8 | COc1cc(/C=C/CO)cc(OC)c1O[C@@H]1O[C@H](CO)[C@@H](O)[C@H](O)[C@H]1O | 108%
9 | COc1ccc(C(=S)c2cc(OC)c(OC)c(OC)c2)cc1OC(=O)CCl | 41.9%
10 | O=C1CCC23OC(c4ccccc4N12)C(O)C(O)C3O (stereo not given) | 94.7%
11 | COc1cc(/C=C/C(=O)c2cccs2)ccc1OCc1ccc(Cl)nc1 | 96.7%
12 | O=c1c2ccccc2oc2ccc(OCCCCCN3CCCCCC3)cc12 | 99.4%
13 | C=C1C(=O)O[C@H]2[C@H]1CC/C(COC(=O)NCC(=O)Nc1ccc(OC)c(C(N)=O)c1O)=C\CC[C@@]1(C)O[C@@H]21 | 77.5%
14 | COc1ccc(-c2[nH]c3ccccc3c2C=C(C#N)C#N)cc1 | -14.5% (active)
15 | COC(=O)/C=C/c1cc(OC(C)=O)c2c(c1)C(C(=O)OC)C(c1ccc(OC(C)=O)c(OC(C)=O)c1)O2 (stereo not given) | 25%
